# FMDV antiviral: antivirals against foot and mouth disease virus | FMDV antiviral cell-based qHTS | Potency, µM (series often up to 57.9 µM), for inactives: at the highest dose activity change, negative = inhibition, most hits filed as inhibitors | 410,000 tested, 1.2% active | AID 1159524; calls by dose curve; tested in HEK293T cells; note: read-out not given here; nearly all actives have a fitted effect of over 45% in size
# HCV inh: blocks hepatitis C virus; Huh7.5.1 HCVcc-Cre infection, luciferase reporter, 44 h; Potency, µM (series often up to 41.8 µM), for the others: at the highest dose activity change, negative = inhibition, hits mostly inhibitors; 340,000 tested, 3.4% active; active = well fitted inhibition curve with a large enough effect; inconclusive = small, poorly fitted or top-dose-only effect, or another doubt; inactive = no such curve, though single readings can be large or run the other way
#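 A cell-based infection assay in which seeded cells (1,000 per well) receive test compound after 4 h, are inoculated with HCVcc-Cre at approximately 0.5 moi, and are incubated 44 h before luminescence detection.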
# Vaccinia mCherry: vaccinia inhibition (mCherry reporter) | Vaccinia virus mCherry reporter infection, fluorescence | Potency, µM (highest dose often 36.5 µM), for the others: top-dose activity change, negative = inhibition, most hits filed as inhibitors | 310,000 tested, 0.63% active | AID 720579; calls by dose curve; tested in A549 cells; note: nearly all actives have a fitted effect of over 35% in size
# VACV Venus inh: vaccinia inhibition (Venus reporter) | Vaccinia virus Venus reporter expression, fluorescence | Potency, µM (top dose mostly 36.5 µM), without a hit: at the top dose activity change, negative = inhibition, actives largely listed as inhibitors | 330,000 tested, 0.46% active; calls by dose curve; tested in A549 cells; note: nearly all actives have a fitted effect of over 30% in size
# Marburg entry inh: blocks Marburg virus binding to or entry into cells | Marburg virus pseudotyped entry inhibition, cell reporter | Potency, µM (highest dose often 37.8 µM), without a hit: at the top dose activity change, negative = inhibition, hits mostly inhibitors | 300,000 tested, 1.8% active; calls by dose curve; tested in HEK293 cells
# LASV entry inh: Lassa virus entry inhibition. Lassa virus pseudotype entry inhibition, cell reporter. Potency, µM (highest dose often 37.9 µM), for the others: top-dose activity change, negative = inhibition, actives largely listed as inhibitors. 300,000 tested, 1.2% active. AID 540256; calls by dose curve; tested in HEK293 cells; note: nearly all actives have a fitted effect of over 50% in size
# * marks the source's active call; other numbers are inactive results; i = inactive; u = inconclusive; x = no result given; ! = a repeat was not active; [ ] = remark or other dose. Shown are actives, neighbours in structure and some others; about 5.3% of the full set was active somewhere. % is set by controls: 0 for no effect and ±100 for the full control effect; potency is the fitted concentration of half-maximal effect.
SMILES,FMDV antiviral,HCV inh,Vaccinia mCherry,VACV Venus inh,Marburg entry inh,LASV entry inh
Cc1nc(N2CCc3ccccc3C2)[nH]c(=O)c1Cc1ccccc1,-6%,-1%,-1%,-4%,19%[46.1 µM],9%[46.1 µM]
N#Cc1cccnc1N1CCN(C(=O)c2cccc3c2C(=O)c2ccc(Cl)cc2S3(=O)=O)CC1,-10%,13µM*,i,-9%,x,x
Cc1cccc(NC(=O)c2sc(Cl)nc2C)c1C,-11%,3%,u,u,-3%,2%
CC(C)Cc1ccc(C(=O)NCCOc2ccccc2)o1,-2%,6%,-13%,1%,-3%[46.1 µM],2.8µM*
O=C(/C=C/c1cccc(Cl)c1)Nc1ccncc1,14%,-3%,x,x,-3%,20%
O=C(CSc1nc2c([nH]c3ccccc32)c(=O)n1-c1ccccc1)Nc1cccc(C(F)(F)F)c1,-21%,x,-22%,-17%,x,u
CC[C@@H](C)[C@H]1O[C@]2(CC[C@H]1C)C[C@@H]1C[C@@H](CC=C(C)[C@@H](O[C@H]3C[C@H](OC)[C@@H](O[C@H]4C[C@H](OC)[C@@H](O)[C@H](C)O4)[C@H](C)O3)[C@@H](C)C=CC=C3CO[C@@H]4[C@H](O)C(C)=C[C@@H](C(=O)O1)[C@]34O)O2,x,x,x,x,10µM*,2.6µM*
O=C(Cn1cccn1)N1CCOc2c(cc(-c3ncc(C(F)(F)F)cc3Cl)cc2OCC2CCCO2)C1 (centres undefined),-16%,x,i,-14%,x,x
COc1ccc(C(=O)Nc2ccc(C3=NNC(=O)CC3C)cc2NC(=O)c2ccc(OC)cc2)cc1 (centres undefined),0%,10µM*,u,-14%,u,-9%[46.1 µM]
Cc1nc2sc(C(=O)N(C)Cc3ccccc3)c(NC(=O)c3ccccc3)c2c(C)c1Cl,u,x,-7%,-3%,u,31%[46.1 µM]
CC(C)CN=Cc1c(O)c([N+](=O)[O-])cc2oc3c(c12)CCCC3,32µM*,-11%,i,-17%,u,-16%
CCOc1ccc(-c2nnc(SCC(=O)Nc3ccc4c(c3)c3ccccc3n4CC)n2N)cc1,-23%,4µM*,x,x,12µM*,u
C#CCN1C(=O)CC[C@@]23C1=NC(C(=O)OC)=C(C(=O)OC)[C@@H]2N(Cc1ccccc1)c1ccccc13,x,x,x,x,-20%[14.2 µM],x
CC(=O)n1cc([C@H]2C=C(C(N)=O)O[C@@H](OCc3ccc(CO)cc3)C2)c2ccccc21,0%,2.8µM*,i,-6%,x,x
Cc1ccc(OCCNC(=O)CNC(=O)c2ccc(C)cc2)cc1,7%,10%,i,-14%,-2%[46.1 µM],2%[46.1 µM]
S=C(c1ccc(Cl)cc1)N1CCN(Cc2ccccc2)CC1,0%,-22%,u,4%,-1%[46.1 µM],-19%[46.1 µM]
COc1cccc(/C=N/NC(=O)c2cc3c(OC)cccc3[nH]2)c1OC,u,u,-11%,-14%,-1%,-10%
COc1ccc(-c2nn(CC(=O)NCCc3ccccc3)c(=S)n2C)cc1,20%,u,-22%,-13%,u,13µM*
CN(C)c1ccc(/C=C/c2cc(N(C)C)nc3ccccc23)cc1,x,x,-20%,-13%,x,x
O=C(NCCOc1ccccc1Cl)c1cccc2c1C(=O)c1ccc(Cl)cc1S2(=O)=O,1%,9%,-15%,u,x,x
O=C(NCCCN1CCOCC1)c1cc2c(=O)[nH]c3ccccc3c2s1,-18%,15%,-14%,-5%,10µM*,2%
C[C@@H](C[C@@H](O)[C@H](O)C(C)(C)O)[C@@H]1CC[C@]2(C)C3=CC[C@H]4C(C)(C)C(=O)CC[C@]4(C)[C@H]3CC[C@@]12C,u,-12%,u,11µM*,-16%,-14%
COc1ccc2c(C)cc(SCC#N)nc2c1,5%,u,x,x,-14%,6%
CCc1ccc(NC(=O)N2CCC(N3CCN(Cc4ccc(C)cc4)C(=O)C3=O)CC2)cc1,-16%,x,-14%,-14%,x,19%[46.1 µM]
COc1ccc(N2CCN(C(=O)CN(CCc3ccccc3)S(C)(=O)=O)CC2)cc1,x,-19%,1.8µM*,u,u,u
SMILES,FMDV antiviral,HCV inh,Vaccinia mCherry,VACV Venus inh,Marburg entry inh,LASV entry inh
Cc1nn(-c2ccccc2)c2sc(C(=O)NCCN3CCOCC3)cc12,0%,2.2µM*,-24%,-19%,u,-7%
COc1ccc(S(=O)(=O)N2CCCCCC2)cc1C(=O)OCc1c(C)noc1C,9%,-19%,-1%,-17%,-14%,u
CCN(CC)C(=O)Cn1c(=O)c2ccccc2n2c(=S)sc(-c3cccc(C)c3)c12,-15%,0.56µM*,i,-19%,-5%,-5%
C[C@@H]1CC[C@H]2C(=O)O[C@@H](Cc3ccccc3)CN2[C@@H]1c1ccc(Br)cc1,x,x,x,x,7%[14.2 µM],x
COc1ccc(-c2nc(CCNS(=O)(=O)c3ccc4c(c3)OCCO4)cs2)cc1,10%,11µM*,u,-25%,x,x
CC(C)NC[C@@H](O)COc1cccc2ccccc12,-11%,-14%,-6%,-14%,18µM*,x
Cc1c(C(=O)NCc2ccc(Cl)cc2)sc2nc3n(c(=O)c12)CCC3,-2%,x,-25%,-11%,x,12%[46.1 µM]
Cc1ccccc1-c1cc2c(c(OC3CCOC3)c1)OCCN(C(=O)Cn1cccn1)C2 (centres undefined),2%,x,i,-10%,x,x
COc1ccc(OC[C@@H]2CC3[C@@H](c4ccc(Br)cc4)[C@H](C)CC[C@H]3C(=O)O2)cc1 (some centres undefined),x,x,x,x,-5%[14.2 µM],x
CCOc1ccc(C(=O)CCC(=O)N2CCN(c3ccccc3O)CC2)cc1,35µM*,u,-1%,-12%,u,u
COc1cc2cc(CNc3ccccc3)c(=O)n(CC(=O)Nc3ccccc3)c2cc1OC,9%,x,-5%,0%,x,14%[46.1 µM]
O=C(NCCc1ccc(Cl)cc1)Nc1ccc(Cl)cc1,17%,-2%,x,x,x,x
CCOC(=O)C1CCCN(C(=O)c2cc(-c3ccc(C)cc3)on2)C1 (centres undefined),x,-19%,i,-8%,-28%,u
Cc1cccc(NC(=O)Cn2c(=O)n(Cc3nc(-c4ccccc4)no3)c(=O)c3ccccc32)c1,u,x,-27%,-18%,x,5%[46.1 µM]
COc1cccc(/C=N/NC(=O)c2c(-c3ccccc3)noc2C)c1O,-13%,u,10µM*,u,11µM*,10µM*
O=C(c1ccc(N2CCN(C3CC(=O)N(Cc4cccs4)C3=O)CC2)cc1)c1cccnc1 (centres undefined),u,13µM*,-3%,-20%,u,u

# From PubChem
